# Test results: PubChem BioAssay (NCATS)
# Values joined by “and” are separate entries in the source; they are usually repeats but may differ in a detail not shown here. Equal values may be shown once. Records with an inconclusive call do not appear. Active and inactive are the calls of the source. Unless noted, the call rests on the fitted dose curve; in most records, active means well fitted curve in the direction sought with a large enough effect; inconclusive means small, poorly fitted or top-dose-only effect, or another doubt; inactive means no such curve, though single readings can be large; an effect the other way counts as inactive or inconclusive.
# Experiments:
# [1] = qHTS Assay for Lipid Storage Modulators (AID 1519; calls by dose curve; on activity change, negative = inhibition: on the % scale 0 is the no-effect control and ±100 the full control effect); conditions: Drosophila S3 cells, BODIPY lipid droplet/cell ratio, laser cytometry, cells loaded with oleic acid
# Outline: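 Cells seeded at 5,000 per well were treated with compounds over a concentration series and loaded with oleic acid (400 uM, as added). Lipid droplet fluorescence (488 nm excitation, 500-530 nm channel) was read by laser-scanning cytometry and normalized to 20 uM Triacsin C.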
# [2] = molecular target: Alpha-galactosidase A (Homo sapiens) (UniProt P06280); experiment: Counterscreen for Glucocerebrosidase Inhibitors: qHTS Assay for Human alpha-Galactosidase at pH 4.5 (AID 992); conditions: purified enzyme, fluorogenic substrate; series mostly up to 76.9 µM; further: 0% is about no effect
# Sequence of Alpha-galactosidase A (Homo sapiens) (P06280 whole entry, looked up): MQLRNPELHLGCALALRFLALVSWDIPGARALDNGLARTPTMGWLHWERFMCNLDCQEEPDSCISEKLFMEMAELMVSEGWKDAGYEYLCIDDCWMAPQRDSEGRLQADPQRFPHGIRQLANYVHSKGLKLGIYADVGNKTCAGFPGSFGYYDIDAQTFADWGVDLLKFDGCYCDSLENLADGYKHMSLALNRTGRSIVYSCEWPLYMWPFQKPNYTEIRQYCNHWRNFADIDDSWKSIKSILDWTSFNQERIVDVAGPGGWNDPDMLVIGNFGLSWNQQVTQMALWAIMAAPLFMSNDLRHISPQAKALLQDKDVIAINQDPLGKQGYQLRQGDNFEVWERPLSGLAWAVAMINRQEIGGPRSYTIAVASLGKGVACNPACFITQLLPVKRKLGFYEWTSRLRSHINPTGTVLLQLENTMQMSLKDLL
# Outline: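 Enzyme at 2 nM final was combined with compound (0.7 nM to 77 uM) and 80 uM 4-methylumbelliferyl alpha-D-galactopyranoside in 50 mM citric acid, 0.005% Tween-20, pH 4.5. After 20 min at room temperature, fluorescence was read (Ex 365/Em 440 nm); AC50 came from Hill fits.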
# [3] = molecular target: alpha-glucosidase (Oryza sativa, rice) (UniProt Q653V4); experiment: Counterscreen for Glucocerebrosidase Inhibitors: qHTS Assay for Rice alpha-Glucosidase at pH 5.0 (AID 997); conditions: rice alpha-glucosidase enzyme activity; series mostly up to 76.9 µM;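 further: 0% = full activity with enzyme and -100% = basal without enzyme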
# Outline: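 Rice alpha-glucosidase (4 nM final) with 400 uM 4-methylumbelliferyl-alpha-D-glucopyranoside in citrate buffer pH 5.0, 20 min at room temperature, stopped at pH 10; fluorescence 365/440 nm, compounds 0.7 nM–77 uM, AC50 from Hill fits.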
# [4] = Validation of Assay for Modulators of Lamin A Splicing (AID 1459; active means well fitted curve in the direction sought with a large enough effect in the signal ratio; the % refers to the signal ratio;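 further: cells exposed to compound for two days before reading; 0% is about no effect; ratio rise marks activators and ratio drop marks inhibitors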); conditions: Lamin A splicing dual RFP/GFP fluorescence reporter; series mostly up to 9.22 µM
# Outline: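 HeLa S3 lamin A-EGFP/DsRed2 stable clone, 600 cells/well, Opti-MEM 2% FBS; compounds by pin tool; 48 hrs, 37 °C/5% CO2; Acumen 488 nm scan, objects 10-100 um; GFP/RFP intensity ratio.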
# [5] = Counterscreen for APE1 Inhibitors: Fluorescent Dye Displacement Validation Assay (AID 1707); conditions: fluorescent dye displacement from DNA; series mostly up to 57.1 µM; further: potency means the concentration at half of the fitted maximal effect;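 on activity change, negative = inhibition: plate controls were ThO with dsDNA and no compound for no effect and ThO without dsDNA for full effect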
# Outline: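 Thiazole Orange displacement from dsDNA: 250 nM ThO with 50 nM TAMRA-labelled abasic-site (tetrahydrofuran) duplex in 50 mM Tris-HCl pH7.5, 50mM NaCl, 2 mM MgCl2, 0.01% Tween-20. Loss of endpoint fluorescence (ex 480 nm, em 540 nm) flags DNA binders.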
# [6] = molecular target: Endonuclease 4 (Escherichia coli (strain K12)) (UniProt P0A6C1); experiment: Counterscreen for APE1 Inhibitors: qHTS Validation Assay for Inhibitors of Endonuclease IV (AID 1708); further: on the % scale 0 is the no-effect control and ±100 the full control effect; conditions: E. coli endonuclease IV, DNA cleavage fluorescence; series mostly up to 57.1 µM
# Outline: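 Enzymatic AP-site incision assay using a double-stranded THF substrate labelled with TAMRA and BHQ-2; released fluorescence signals activity. Enzyme 2 nM, substrate 50 nM, 15 min compound preincubation.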
# [7] = qHTS for differential inhibitors of proliferation of Plasmodium falciparum line 7G8 (AID 1815); conditions: Plasmodium falciparum 7G8 proliferation inhibition; series mostly up to 28.7 µM;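 further: parasite growth measured after three days of incubation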; further: potency means the concentration at half of the fitted maximal effect;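 on activity change, negative = inhibition: plate controls were vehicle wells for no effect and reference inhibitor wells for full effect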
# [8] = qHTS for differential inhibitors of proliferation of Plasmodium falciparum line GB4 (AID 1816); conditions: Potency: Plasmodium falciparum GB4 proliferation inhibition; series mostly up to 28.7 µM;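 further: parasite growth measured after 72 h incubation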; further: potency means the concentration at half of the fitted maximal effect;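 on activity change, negative = inhibition: 0% = vehicle DMSO and -100% = reference inhibitor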
# [9] = molecular target: DNA repair nuclease/redox regulator APEX1 (Homo sapiens) (UniProt P27695); experiment: qHTS Validation Assay for Inhibitors of the Human Apurinic/apyrimidinic Endonuclease 1 (APE1) (AID 1705; further: potency means the concentration at half of the fitted maximal effect;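 on activity change, negative = inhibition: TAMRA fluorescence gain over two minutes as APE1 cuts a quenched THF abasic duplex; on the % scale 0 is the no-effect control and ±100 the full control effect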); conditions: purified APE1 endonuclease activity, fluorescence, titration; series mostly up to 57.1 µM
# Sequence of DNA repair nuclease/redox regulator APEX1 (Homo sapiens) (P27695 whole entry, looked up): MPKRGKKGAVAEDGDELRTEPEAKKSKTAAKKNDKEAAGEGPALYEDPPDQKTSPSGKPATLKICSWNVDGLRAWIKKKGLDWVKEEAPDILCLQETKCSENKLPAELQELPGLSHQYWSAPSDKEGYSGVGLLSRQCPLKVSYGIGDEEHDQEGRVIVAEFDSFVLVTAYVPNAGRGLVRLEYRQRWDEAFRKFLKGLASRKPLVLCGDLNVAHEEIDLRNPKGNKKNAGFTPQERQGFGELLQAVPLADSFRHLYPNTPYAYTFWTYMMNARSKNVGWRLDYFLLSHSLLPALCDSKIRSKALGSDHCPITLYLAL
# Outline: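 qHTS, 1536-well. APE1 + cpd 15 min RT → 50 nM TAMRA/BHQ-2 THF-abasic dsDNA substrate → kinetic fluorescence, 3 reads/60 s; delta(read3−read1) = reaction progress. No-enzyme buffer = negative control.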
# [10] = qHTS for differential inhibitors of proliferation of Plasmodium falciparum line 3D7 (AID 1876); further: potency means the concentration at half of the fitted maximal effect; conditions: P. falciparum 3D7 proliferation inhibition; series mostly up to 28.7 µM
# [11] = Cell Viability - LYMP2-026 (AID 989); conditions: LYMP2-026 lymphoblastoid cell viability, qHTS; series mostly up to 92.2 µM;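 further: cells exposed to compound for 24 h at 37 °C; on the % scale 0 is the no-effect control and ±100 the full control effect; nearly all actives have a fitted effect of over 50% in size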
# Outline: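 Concentration-dependent loss of intracellular ATP in human lymphoblastoid cells after 24 hr at 37 C, quantified by luciferase luminescence. AC50 derived from standard Hill equation.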
# [12] = measured here: cell count channel max response
# [13] = measured here: lipid channel max response
smiles,measurement,setting,value
O=c1cc(CO)occ1O,"activity change, negative = inhibition",[1]; at 57.5 µM (top of the series),0.978% (inactive)
same,max response,[1]; [12],23.1%
same,max response,[1]; [13],26.9%
NCC(=O)CCC(=O)O,"activity change, negative = inhibition",[1]; at 57.5 µM (top of the series),1.06% (inactive)
same,max response,[1]; [12],6.63%
same,max response,[1]; [13],10.2%
N=c1c[n+](N2CCOCC2)[n-]o1,outcome,[2],inactive
same,outcome,[3],inactive
same,outcome,[4],inactive
same,"activity change, negative = inhibition",[1]; at 57.5 µM (top of the series),-0.431% (inactive)
same,max response,[1]; [12],25.9%
same,max response,[1]; [13],27.5%
same,Potency,[5],inactive
same,Potency,[6],inactive
same,Potency,[7],inactive
same,Potency,[8],inactive
CCCCCCCCCCCCCCCC(=O)NCCO,outcome,[2],inactive
same,outcome,[3],inactive
same,outcome,[4],inactive
same,Potency,[9],inactive
same,Potency,[5],inactive
same,Potency,[6],inactive
same,Potency,[10],12.6 µM (active)
CC(CN1c2ccccc2Sc2ccccc21)N(C)C (configuration not stated),outcome,[4],inactive
same,"activity change, negative = inhibition",[1]; at 57.5 µM (top of the series),7.97% (inactive) and 1.76% (inactive)
same,max response,[1]; [12],24.2% and 6.53%
same,max response,[1]; [13],44.6% and 8.19%
same,Potency,[9],inactive
same,Potency,[5],inactive
same,Potency,[6],inactive
same,Potency,[7],7.08 µM (active)
same,Potency,[8],6.31 µM (active)
same,Potency,[10],14.1 µM (active)
CC1(C)OC(=O)NC1=O,"activity change, negative = inhibition",[1]; at 25.7 µM (top of the series),-0.879% (inactive)
same,max response,[1]; [12],-12%
same,max response,[1]; [13],-11.9%
COc1ccc(Cl)cc1C(=O)NCCc1ccc(S(=O)(=O)NC(=O)NC2CCCCC2)cc1,outcome,[2],inactive
same,outcome,[3],inactive
same,outcome,[4],inactive
same,"activity change, negative = inhibition",[1]; at 25.7 µM (top of the series),1.56% (inactive)
same,"activity change, negative = inhibition",[1]; at 57.5 µM (top of the series),12.5% (inactive) and -0.0195% (inactive)
same,max response,[1]; [12],8.8% and 2.97% and -31.1%
same,max response,[1]; [13],12.4% and 18.9% and -32.5%
same,Potency,[9],inactive
same,Potency,[5],inactive
same,Potency,[6],inactive
same,Potency,[8],inactive
same,Potency,[10],inactive
C[C@H](N)[C@H](O)c1cccc(O)c1,"activity change, negative = inhibition",[1]; at 25.7 µM (top of the series),-0.37% (inactive)
same,max response,[1]; [12],15.1%
same,max response,[1]; [13],15%
CNCCC(Oc1ccc(C(F)(F)F)cc1)c1ccccc1 (configuration not stated),outcome,[4],inactive
same,Potency,[5],inactive
same,Potency,[6],inactive
CN1CCOC(c2ccccc2)c2ccccc2C1 (configuration not stated),"activity change, negative = inhibition",[1]; at 57.5 µM (top of the series),6.92% (inactive)
same,max response,[1]; [12],13.7%
same,max response,[1]; [13],26.3%
O=C1N=C(O)CN1/N=C/c1ccc(-c2ccc([N+](=O)[O-])cc2)o1,outcome,[4],inactive
same,Potency,[9],inactive
same,Potency,[6],inactive
same,Potency,[10],11.2 µM (active)
COC(=O)C1=C(C)NC(C)=C(C(=O)OC)C1c1ccccc1[N+](=O)[O-],Potency,[11],inactive
same,outcome,[2],inactive
same,outcome,[3],inactive
same,outcome,[4],inactive
same,Potency,[9],inactive
same,Potency,[5],inactive
same,Potency,[6],inactive
O=C(Oc1ccccc1C(=O)O)c1ccccc1O,"activity change, negative = inhibition",[1]; at 57.5 µM (top of the series),4.87% (inactive)
same,max response,[1]; [12],-1.82%
same,max response,[1]; [13],6.63%
CN1CCN(C2Cc3ccccc3Sc3ccc(Cl)cc32)CC1 (configuration not stated),outcome,[4],inactive
same,"activity change, negative = inhibition",[1]; at 57.5 µM (top of the series),1.27% (inactive)
same,max response,[1]; [12],-11.4%
same,max response,[1]; [13],-9.31%
same,Potency,[9],inactive
same,Potency,[5],inactive
same,Potency,[7],6.31 µM (active)
same,Potency,[8],11.2 µM (active)
same,Potency,[10],10 µM (active)
OCC(O)CN1CCN(c2ccccc2)CC1 (configuration not stated),"activity change, negative = inhibition",[1]; at 57.5 µM (top of the series),11.8% (inactive)
same,max response,[1]; [12],18.2%
same,max response,[1]; [13],35.4%
C=Cc1c(C)c2cc3[nH]c(cc4nc(cc5nc(cc1[nH]2)C(C)=C5CCC(=O)O)C(CCC(=O)O)=C4C)c(C)c3C=C,outcome,[2],inactive
same,outcome,[3],inactive
same,outcome,[4],inactive
same,"activity change, negative = inhibition",[1]; at 57.5 µM (top of the series),12.2% (inactive)
same,max response,[1]; [12],1.69%
same,max response,[1]; [13],21.3%
same,Potency,[9],5.01 µM (active)
same,Potency,[5],7.94 µM (active)
same,Potency,[6],inactive
same,Potency,[7],inactive
same,Potency,[8],inactive
same,Potency,[10],inactive
CCN(CC)CCOC(=O)C1(C2CCCCC2)CCCCC1,outcome,[2],inactive
same,outcome,[3],inactive
same,outcome,[4],inactive
same,"activity change, negative = inhibition",[1]; at 25.7 µM (top of the series),-3.18% (inactive)
same,"activity change, negative = inhibition",[1]; at 57.5 µM (top of the series),4.04% (inactive) and 0.569% (inactive)
same,max response,[1]; [12],0.165% and 5.59% and 10.8%
same,max response,[1]; [13],-2.15% and 9.9% and 9.37%
same,Potency,[9],inactive
same,Potency,[5],inactive
same,Potency,[6],inactive
same,Potency,[7],8.91 µM (active)
same,Potency,[8],14.1 µM (active)
CC1=C(CC(=O)O)c2cc(F)ccc2/C1=C\c1ccc(S(C)(=O)=O)cc1,outcome,[2],inactive
same,outcome,[3],inactive
same,outcome,[4],inactive
same,Potency,[9],inactive
same,Potency,[5],inactive
same,Potency,[6],inactive
same,Potency,[8],inactive
same,Potency,[10],inactive
CCCCCCCCCCCCCCCCCCOCC(O)CO (configuration not stated),"activity change, negative = inhibition",[1]; at 57.5 µM (top of the series),4.1% (inactive)
same,max response,[1]; [12],15.6%
same,max response,[1]; [13],19.9%
CCCCN1CCCC[C@H]1C(=O)Nc1c(C)cccc1C,"activity change, negative = inhibition",[1]; at 25.7 µM (top of the series),-1.47% (inactive)
same,max response,[1]; [12],8.59%
same,max response,[1]; [13],9.64%
OCc1cc(C(O)CNCCCCCCOCCCCc2ccccc2)ccc1O (configuration not stated),outcome,[2],inactive
same,outcome,[3],inactive
same,outcome,[4],inactive
same,"activity change, negative = inhibition",[1]; at 57.5 µM (top of the series),-1.85% (inactive)
same,max response,[1]; [12],12.8%
same,max response,[1]; [13],10.1%
same,Potency,[9],inactive
same,Potency,[5],inactive
same,Potency,[6],inactive
same,Potency,[7],8.91 µM (active)
same,Potency,[8],8.91 µM (active)
same,Potency,[10],8.91 µM (active)
CC(CN(C)C)CN1c2ccccc2CCc2ccccc21 (configuration not stated),outcome,[4],inactive
same,"activity change, negative = inhibition",[1]; at 57.5 µM (top of the series),8.3% (inactive) and -0.445% (inactive)
same,max response,[1]; [12],-4.41% and -13%
same,max response,[1]; [13],4.99% and -13.2%
same,Potency,[9],inactive
same,Potency,[5],inactive
same,Potency,[7],8.91 µM (active)
same,Potency,[8],5.62 µM (active)
same,Potency,[10],8.91 µM (active)
Cc1cc2c(cc1S(N)(=O)=O)S(=O)(=O)CCC2,"activity change, negative = inhibition",[1]; at 25.7 µM (top of the series),-2.69% (inactive)
same,max response,[1]; [12],5.71%
same,max response,[1]; [13],1.67%
Cc1c(Cl)cccc1Nc1ccccc1C(=O)O,"activity change, negative = inhibition",[1]; at 25.7 µM (top of the series),-0.93% (inactive)
same,max response,[1]; [12],-6.86%
same,max response,[1]; [13],-11.8%
CCN(CC)CCNC(=O)c1cc(Cl)c(N)cc1OC,outcome,[2],inactive
same,outcome,[3],inactive
same,outcome,[4],inactive
same,"activity change, negative = inhibition",[1]; at 25.7 µM (top of the series),-0.223% (inactive)
same,"activity change, negative = inhibition",[1]; at 57.5 µM (top of the series),6.86% (inactive)
same,max response,[1]; [12],-7.61% and 4.16%
same,max response,[1]; [13],-6.48% and 12.9%
same,Potency,[9],inactive
same,Potency,[5],inactive
same,Potency,[6],inactive
same,Potency,[7],inactive
same,Potency,[8],inactive
same,Potency,[10],inactive
O=C(O)c1ccccc1O,"activity change, negative = inhibition",[1]; at 57.5 µM (top of the series),9.55% (inactive)
same,max response,[1]; [12],11.4%
same,max response,[1]; [13],27.4%
CC(=O)c1ccc2c(c1)N(CCCN(C)C)c1ccccc1S2,"activity change, negative = inhibition",[1]; at 25.7 µM (top of the series),-1.98% (inactive)
same,max response,[1]; [12],0.996%
same,max response,[1]; [13],-1.83%
